Measurements published in PubChem BioAssay AID1030 (National Center for Advancing Translational Sciences (NCATS), 2008).
Where “and” joins values, the source holds several entries; their conditions need not be identical. Equal entries are not always repeated. Hit rate of the full screen: of about 220,000 compounds, about 16,000 (7.3%) were called active. A call without a number means that no potency is given here. About 25% were inconclusive and are not listed. The call rests on the fitted dose curve; in most records, active means well fitted inhibition curve with a large enough effect (not every such curve was filed as active); inconclusive means small, poorly fitted or top-dose-only effect, or another doubt; inactive means no such curve, though single readings can be large or run the other way. Only a selection was taken, and actives are over-represented in it overall. Some structures have more than one record in an assay (separate samples or runs), and their calls can disagree.

Each compound was assayed against Aldehyde dehydrogenase 1A1 (Homo sapiens) (UniProt P00352) (assay: qHTS Assay for Inhibitors of Aldehyde Dehydrogenase 1 (ALDH1A1)). Settings: Purified ALDH1A1, NADH fluorescence, propionaldehyde substrate; series mostly up to 75.3 µM.
Potency means the concentration at half of the fitted maximal effect.

Chain of Aldehyde dehydrogenase 1A1 (Homo sapiens) (P00352 whole entry, looked up): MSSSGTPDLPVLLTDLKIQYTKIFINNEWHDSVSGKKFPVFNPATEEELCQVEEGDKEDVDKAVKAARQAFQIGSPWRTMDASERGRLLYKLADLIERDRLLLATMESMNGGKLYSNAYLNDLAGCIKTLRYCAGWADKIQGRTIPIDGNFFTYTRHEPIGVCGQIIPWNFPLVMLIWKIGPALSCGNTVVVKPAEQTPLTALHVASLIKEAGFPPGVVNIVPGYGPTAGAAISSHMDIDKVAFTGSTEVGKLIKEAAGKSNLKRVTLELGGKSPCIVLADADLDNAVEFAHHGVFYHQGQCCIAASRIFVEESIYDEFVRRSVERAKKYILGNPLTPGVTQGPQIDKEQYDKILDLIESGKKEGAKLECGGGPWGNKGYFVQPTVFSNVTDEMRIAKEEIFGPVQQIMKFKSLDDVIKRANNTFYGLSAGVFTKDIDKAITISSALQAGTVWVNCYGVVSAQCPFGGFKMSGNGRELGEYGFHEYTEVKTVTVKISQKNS

Structure (SMILES) | Potency | activity, negative = inhibition
COc1ccc(Cn2c(=O)cc(C)[nH]c2=S)cc1 | inactive | 
CN1CCN(CC(=O)C23CC4CC(CC(C4)C2)C3)CC1 | 20 µM (active) | 
COC(=O)C1=C(C)OC(N)=C(C#N)C1c1cc(OC)ccc1OC (centres undefined) | inactive | 
O=C(NCc1nnc(SCC(=O)N2CCCc3ccccc32)o1)c1ccccc1F | 28.2 µM (active) | 
CC(Oc1ccccc1)C(=O)NN1Cc2ccccc2C1=N (centres undefined) | inactive | 
Oc1c(C(c2ccccn2)N2CCOCC2)ccc2cccnc12 (centres undefined) | inactive | 
Cn1c(=O)c2c(nc(SCC(=O)Nc3ccccc3N3CCCCC3)n2C)n(C)c1=O | inactive | 
O=C(NCCN1CCOCC1)Nc1cccc(Cl)c1 | inactive | 
CCCn1c(N)c(C(=O)CSc2nc3ccccc3c(=O)n2-c2ccc(OC)cc2)c(=O)[nH]c1=O | inactive | 
COC(=O)c1cc(C(=O)OCC(=O)Nc2cc(C)on2)cc([N+](=O)[O-])c1 | inactive | 
CCOc1cc(C(=O)OCC(=O)Nc2cccc(C)c2)ccc1OCC(=O)N1CCOCC1 | inactive | 
COc1ccc2[nH]cc(CCNc3ncnc4ccc(-c5ccc(C(=O)N(C)C)cc5)cc34)c2c1 | 25.1 µM (active) | 
CCOC(=O)c1cc(C)nc(S(C)(=O)=O)c1C#N | inactive | 
Cn1c(=O)[nH]c(=O)c2c1nc(NCCCn1ccnc1)n2Cc1cccc(Br)c1 | inactive | 
Cc1cc(C)n2nc(SCC(=O)NC(=O)NCc3ccco3)nc2n1 | inactive | 
Cc1ccc(C2NC(C(=O)O)CS2)cc1 (centres undefined) | inactive | 
Cc1ccc2[nH]c3c(c2c1)CN(C(=O)CN1CCN(c2ccccc2)CC1)CC3 | 17.8 µM (active) | 
C/C(=N\NC(=O)c1ccc(CSc2nc(C)cc(C)n2)cc1)C1CCCCC1 | 3.55 µM (active) | 
CN1CCN(C(CNS(=O)(=O)c2cccs2)c2cccnc2)CC1 (centres undefined) | inactive | 
CCOC(=O)C1(Cc2cccc(OC)c2)CCCN(S(=O)(=O)c2cccnc2)C1 (centres undefined) | inactive | 
CCN(CC)C(=O)C(=O)Nc1cccc(Br)c1 | inactive | 
N#CCSc1nc2ccccc2c(=O)n1-c1ccccc1 | 12.6 µM (active) | 

Structure (SMILES) | Potency | activity, negative = inhibition
COC(=O)CSC1=C(C#N)C(c2ccccc2OC)C(C(=O)OC)C(=O)N1 (centres undefined) | inactive | 
COCC(=O)Nc1ccc(Br)cc1 | inactive | 
Cc1ccc(CC2CC(=O)N(c3nc(C)cc(C)n3)C2=O)cc1 (centres undefined) | inactive | 
COC(=O)[C@H](C)[C@H]1C[C@]1(C)[C@H](NC(=O)OCc1ccccc1)c1ccccc1 | inactive and 22.4 µM (active) | 
CC1=C(C(N)=O)C(c2sccc2C)n2nnnc2N1 (centres undefined) | 20 µM (active) | 
CC(=O)NCCC(=O)Nc1nc(C)c(Cc2ccc3c(c2)OCO3)s1 | inactive | 
COc1ccc(-c2nc3c(c4c2C[C@H](c2ccccc2)OC4)CN(C(=O)C2CC2)CC3)c(C)c1 | 0.398 µM (active) | 
CN(C)c1ccc(/C=N/NC(=O)c2ccc(Cn3cc(Br)cn3)o2)cc1 | 17.8 µM (active) | 
Cc1cc(C)c2nc(SCC(=O)N(C)C3CCS(=O)(=O)C3)cc(C)c2c1 (centres undefined) | inactive | 
O=C(CNS(=O)(=O)c1ccc(Br)s1)N1CCN(C(=O)c2ccco2)CC1 | 39.8 µM (active) | 
CCCCC[C@H](O)/C=C/[C@@H]1[C@@H](CC(=O)CCC(=O)O)[C@@H](O)C[C@H]1O | inactive | 
Cc1ccc(/C=N/NC(=O)Cn2ccc(C(F)(F)F)n2)o1 | inactive | 
O=C(Nc1ccc2c(c1)OCCO2)c1ccncc1 | inactive | 
CCCn1c(=O)c2ccccc2n2c(SCC(=O)/C(C#N)=C(\C)N)nnc12 | inactive | 
CCOC(=O)c1c(C)[nH]c(C(=O)COc2ccc3c(c2)OCO3)c1C | inactive | 
C=C1c2cccc(OC)c2O[C@H](C(=O)OCC)[C@@H]1CCCCCC | inactive | 
Cc1cc(C)c(NC(=S)N2CCCC2C(=O)O)c(C)c1 (centres undefined) | 22.4 µM (active) | 
O=C(CC1SCCNC1=O)Nc1ccc(Cl)cc1 (centres undefined) | inactive | 
O=C(Nc1ccccc1)c1nnsc1S(=O)(=O)c1ccc(Cl)cc1 | 2.24 µM (active) | 
O=C(Nc1ccc(Cl)c(Cl)c1)N1CC=C(c2ccccc2)CC1 | inactive | 
CSc1nc(N(C)NC(=O)c2cccc(C)c2)c2ccccc2n1 | inactive | 
CCCCN(CC(=O)NC(C)(C)C)C(=O)C(=O)Nc1ccc2c(c1)OCCO2 | inactive | 

Structure (SMILES) | Potency | activity, negative = inhibition
O=C(Cn1nnc(-c2ccccc2)n1)NCc1ccc2c(c1)OCO2 | inactive | 
Cn1nnnc1-c1cc(Cl)cc(Cl)c1 | inactive | 
CC(=O)Nc1cccc([N+](=O)[O-])c1 | inactive | 
Cc1ccc(NC(=O)N2CCC(C(=O)NCc3ccc(F)cc3)CC2)cc1 | inactive | 
COc1ccccc1Cn1c(C)nnc1-c1cnn(C)c1N | inactive | 
CC(=O)NC1(c2ccc(F)cc2)CCN(C(=O)c2c(F)cccc2F)CC1 | inactive | 
Cc1ccc(C(=O)NC(=S)Nc2ccc(N3CCOCC3)cc2)cc1 | 11.2 µM (active) | 
COC(=O)Nc1sc2nc(C)cc(C)c2c1-n1cccc1 | inactive | 
O=C(c1csnn1)N1CCC[C@@]2(CCN(Cc3nccs3)C2)C1 | inactive | 
CCCC(=O)OCC(=O)Nc1cc(Cl)ccc1[N+](=O)[O-] | inactive | 
COC(=O)C(CC(=O)Nc1cc(C)ccc1C)Nc1ccccc1OC (centres undefined) | inactive | 
NC(=O)COC(=O)c1cc(S(=O)(=O)N2CCN(c3ccccc3)CC2)ccc1Cl | inactive | 
CC1=CC(C)(C)NC(=S)N1c1ccccc1 | inactive | 
Cc1c(CCC(=O)O)c(=O)oc2cc3occ(-c4ccccc4)c3cc12 | inactive | 
Cc1ccc(C(=O)NCCNS(=O)(=O)c2ccccc2)cc1 | inactive | 
Cc1ccc(CC2CC(=O)N(c3ccc4c(c3)OCCO4)C2=O)cc1 (centres undefined) | inactive | 
COc1ccccc1NC(=O)COC(=O)Cc1ccc(S(=O)(=O)N2CCCCC2)s1 | inactive | 
C/C(=N\NC(=O)NC1CCCCC1)c1ccc(OC(F)F)cc1OC(F)F | inactive | 
Cc1c(Cl)c([N+](=O)[O-])nn1CC(=O)NCC1CCCO1 (centres undefined) | inactive | 
O=CN1CCN(C2CC(=O)N(c3ccc4c(c3)OCO4)C2=O)CC1 (centres undefined) | 12.6 µM (active) | 
N/C(=N\OC(=O)Nc1ccc(Cl)c(Cl)c1)c1ncc(C(F)(F)F)cc1Cl | 25.1 µM (active) | 
Cn1cc(CN2CCC(C(O)CCc3ccccc3)CC2)c(-c2ccccc2F)n1 (centres undefined) | inactive | 

Structure (SMILES) | Potency | activity, negative = inhibition
C=CCNC(=S)NNc1ncnc2sc3c(c12)CC(C)(C)OC3 | 1.41 µM (active) | 
CCOC(=O)c1ccc(Nc2cc(C)nc3nc(C)nn23)cc1 | inactive | 
COCCNC(=O)c1ccccc1NS(=O)(=O)c1ccc(C)c([N+](=O)[O-])c1 | inactive | 
Cc1nc([N+](=O)[O-])cn1CC(=O)Nc1ccc2c(c1)OCO2 | inactive | 
O=C(COc1ccccc1)NCc1ccc2c(c1)OCO2 | inactive | 
CCO[C@H]1OC(C(=O)NCc2ccccc2)=C[C@@H](c2coc3ccccc3c2=O)[C@@H]1CCCO | inactive | 
COc1ccc(NC(=S)Nc2ccccc2Cl)cn1 | inactive | 
CCCCC(C(=O)OCC(=O)c1ccc(OC)cc1)N1C(=O)c2ccccc2C1=O (centres undefined) | inactive | 
CCOCC(=O)Nc1ncc(S(=O)(=O)c2ccc([N+](=O)[O-])cc2)s1 | 3.55 µM (active) | 
Cc1c(C=O)n(C)n(-c2ccccc2)c1=O | inactive | 
COc1ccc(CN2C(=O)CC(Cc3ccc(C)cc3)C2=O)cc1OC (centres undefined) | inactive | 
CCOn1c(=O)c(=O)n(O)c2ccccc21 | inactive | 
O=C(Nc1nc(-c2ccc(-c3ccccc3)cc2)cs1)c1cnccn1 | inactive | 
O=C(Nc1ccccc1)c1ccc2c(c1)OCO2 | inactive | 
COC(=O)Cc1ccc(NC(=S)NCc2ccccc2)cc1 | inactive | 
Cc1ccc(S(=O)(=O)N(C)C)cc1NC(=O)COC(=O)C1COc2ccccc2O1 (centres undefined) | inactive | 
Cc1ccc(S(=O)(=O)NCC(C)NS(C)(=O)=O)cc1 (centres undefined) | 14.1 µM (active) | 
O=C(c1ccc(S(=O)(=O)c2ccccc2)cc1)N1CCCCCC1 | inactive | 
O=C(CSc1cccc[n+]1[O-])NCCCc1ccccc1 | inactive | 
CC(OC(=O)c1ccc2ccccc2n1)C(=O)c1ccccc1 (centres undefined) | inactive | 
Cc1nc(NC(=O)c2cccc(Cl)c2)sc1-c1csc(Nc2cccc(Cl)c2)n1 | inactive | 
O=C(CN(C(=O)c1csnn1)c1cccc(F)c1)NCc1ccc(F)cc1 | inactive | 

Structure (SMILES) | Potency | activity, negative = inhibition
N=C(N)SCc1cccc2ccccc12 | inactive | 
c1ccc2sc(NN=C3CCCC3)nc2c1 | inactive | 
CCOC(=O)N1CCN(C(=S)Nc2ccc(C)cc2C)CC1 | inactive | 
CC(C)C(=O)Nc1nnc(Sc2ccc(N(C)C)cc2)s1 | 25.1 µM (active) | 
C=CCn1c(SCc2csc(C)n2)nc2scc(-c3ccc(C)o3)c2c1=O | 22.4 µM (active) | 
COc1ccc(-c2cc(C(=O)NCc3ccco3)no2)cc1OC | inactive | 
Cc1ccc(NS(=O)(=O)c2c(C)[nH]c(=O)[nH]c2=O)cc1C | inactive | 
Cc1ccc(NC(=O)N2CCC(c3nc4c(nnn4Cc4c(F)cccc4Cl)c(=O)[nH]3)CC2)cc1 | 15.8 µM (active) | 
CC1(C)CC(=O)C(C=NCc2cccnc2)=C(O)C1 | inactive | 
COc1ccc(C(F)(F)F)cc1N/C=C\c1nnnn1-c1ccc(C)cc1 | 25.1 µM (active) | 
CC1=C(C(=O)Nc2ccccc2)C(c2cccs2)C(C#N)=C(SCC#N)N1 (centres undefined) | 22.4 µM (active) | 
CNS(=O)(=O)c1ccc(N2CCCC2=O)c([N+](=O)[O-])c1 | inactive | 
COc1cccc(NC(=O)Cc2ccc(C)cc2)c1 | inactive | 
CCc1ccc(Oc2nc([N+](=O)[O-])nn2C)cc1 | inactive | 
CC(=O)Nc1ccc(CN2CCN(Cc3ccc(F)c(F)c3)C(CCO)C2)cc1 (centres undefined) | inactive | 
CC(C)(C)c1nnc(N/N=C/c2ccc(O)cc2)n(N)c1=O | inactive | 
CCN1C(=O)N[C@@H](c2ccccc2)[C@H](C(C)=O)[C@H]1C |  | 7.43% [at 13.5 µM] (inactive)
CC(C)(C)NCC(O)COc1cccc2[nH]c(=O)[nH]c12 (centres undefined) | inactive | 
COCCn1c(C)cc(C(=O)CSc2nc3ccccc3c(=O)n2C(C)COC)c1C (centres undefined) | inactive | 
O=C(CSc1nnc(-c2cccs2)n1-c1ccccc1)NCc1ccco1 | inactive | 
CSc1sc(C(=O)NC(=O)NCc2cccnc2)c(C)c1-c1ccon1 | inactive | 
